Source: the supplement of paper PMC3545927
This is one part of the list. How many sequences the whole screen found active is unknown.

B1: HC810 (peptide)
chain: CAFLADGGCSAGNASASA
B2: HC111 (peptide)
chain: CAVVCCKMSYAGNASASA
B3: FS-1593 (peptide)
chain: CAHRGVTKRSAGNASASA
B4: FS-1581 (peptide)
chain: CAYKSRTKRSAGNASASA
B5: FS-1332 (peptide)
chain: CAGRSRTKRSAGNASASA
B6: FS-533 (peptide)
chain: CAGRSRPDRSAGNASASA
B7: HC1443 (peptide)
chain: CAFCVQPEKGAGNASASA
B8: HC2038 (peptide)
chain: CAVVTCSMSYAGNASASA
B9: HC2541 (peptide)
chain: CASTPCSNHLAGNASASA
B10: FS-1533 (peptide)
chain: CAHRGPARRSAGNASASA
B11: FS-1165 (peptide)
chain: CASHQRTKRSAGNASASA
B12: FS-746 (peptide)
chain: CAAKHRTKRSAGNASASA
B13: FS-675 (peptide)
chain: CAKKQETKRSAGNASASA
B14: HC2421 (peptide)
chain: CAEVPCHRPNAGNASASA
B15: HC100 (peptide)
chain: CAVVCPSMSYAGNASASA
B16: FS-993 (peptide)
chain: CAEQWRSRRSAGNASASA
B17: FS-1453 (peptide)
chain: CAEQIRQDRSAGNASASA
B18: FS-1629 (peptide)
chain: CAHAWRSRRSAGNASASA
B19: FS-1983 (peptide)
chain: CAGARRSVIGAGNASASA
B20: FS-3251 (peptide)
chain: CARGRRKTGEAGNASASA
B21: FS-2673 (peptide)
chain: CARGRKSPSKAGNASASA
B22: FS-784 (peptide)
chain: CAGPGRPYRAAGNASASA
B23: FS-422 (peptide)
chain: CAGARRSRRAAGNASASA
B24: FS-1005 (peptide)
chain: CAGVSRSCRAAGNASASA
B25: FS-1330 (peptide)
chain: CAGPSRQNRGAGNASASA
B26: FS-3252 (peptide)
chain: CARGRRSPHTAGNASASA
B27: FS-2021 (peptide)
chain: CARGRRDFPEAGNASASA
B28: HC1764 (peptide)
chain: CAMEECSQHIAGNASASA

Molecular target: furin, P09958
Assay: furin cleavage Z-score vs untreated control; higher = more cleavage, active = 3.5 or more, inactive = 1 or less, 8 variable residues between constant flanks
Outline: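 Cleavage by purified furin was measured on 8-mer peptides fused to a cDNA oligonucleotide and held on magnetic beads by their N-terminus. Reactions (0.01 ml, 1:10 enzyme:substrate) ran 7.5, 15 or 30 min in 50 mM HEPES pH 7.5 with CaCl2 and NaCl. Released DNA was adapter-tagged by PCR and sequenced, with read counts giving abundance. Log counts versus furin-free reactions were lowess-adjusted and scaled by median absolute deviation to give the cleavage Z-score.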

furin, P09958, sequence (P09958 whole entry): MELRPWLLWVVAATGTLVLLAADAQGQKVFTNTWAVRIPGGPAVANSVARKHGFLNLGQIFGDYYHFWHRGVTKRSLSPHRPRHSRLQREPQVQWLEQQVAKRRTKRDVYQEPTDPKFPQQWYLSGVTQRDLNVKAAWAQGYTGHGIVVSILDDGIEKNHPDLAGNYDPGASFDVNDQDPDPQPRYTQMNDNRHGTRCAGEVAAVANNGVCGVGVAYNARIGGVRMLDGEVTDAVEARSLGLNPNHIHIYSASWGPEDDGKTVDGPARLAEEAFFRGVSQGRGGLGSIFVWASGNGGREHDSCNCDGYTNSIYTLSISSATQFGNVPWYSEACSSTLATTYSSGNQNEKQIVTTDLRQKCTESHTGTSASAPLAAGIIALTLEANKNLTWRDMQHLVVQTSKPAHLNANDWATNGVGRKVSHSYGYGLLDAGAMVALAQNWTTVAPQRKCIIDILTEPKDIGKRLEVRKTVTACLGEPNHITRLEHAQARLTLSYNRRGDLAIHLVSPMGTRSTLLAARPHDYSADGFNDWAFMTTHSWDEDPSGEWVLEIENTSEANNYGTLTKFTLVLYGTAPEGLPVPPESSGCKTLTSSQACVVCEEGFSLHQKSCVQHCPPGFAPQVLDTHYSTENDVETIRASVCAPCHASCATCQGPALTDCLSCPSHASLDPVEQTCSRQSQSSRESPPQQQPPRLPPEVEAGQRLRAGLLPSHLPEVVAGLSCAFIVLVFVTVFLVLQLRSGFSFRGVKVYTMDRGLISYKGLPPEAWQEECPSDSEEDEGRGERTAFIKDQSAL

| Sequence | furin cleavage Z-score (7.5 min) | furin cleavage Z-score (15 min) | furin cleavage Z-score (30 min) |
| --- | --- | --- | --- |
| B1 | -0.0827 (inactive) | -0.994 (inactive) | -0.4 (inactive) |
| B2 | 2.65 | 1.75 | 0.575 (inactive) |
| B3 | 6.75 (active) | 7.15 (active) | 6.87 (active) |
| B4 | 12.8 (active) | 13.7 (active) | 8.1 (active) |
| B5 | 10.4 (active) | 9.78 (active) | 7.49 (active) |
| B6 | 5.97 (active) | 7.05 (active) | 7.1 (active) |
| B7 | -1.06 (inactive) | -0.187 (inactive) | 0.825 (inactive) |
| B8 | 0.204 (inactive) | -0.0386 (inactive) | -0.133 (inactive) |
| B9 | 0.901 (inactive) | 1.16 | 0.705 (inactive) |
| B10 | 2.51 | 2.95 | 4.27 (active) |
| B11 | 8.79 (active) | 9.17 (active) | 6.69 (active) |
| B12 | 14.6 (active) | 14.7 (active) | 10.8 (active) |
| B13 | -0.996 (inactive) | 0.0553 (inactive) | 0.952 (inactive) |
| B14 | -0.123 (inactive) | 0.813 (inactive) | 1.61 |
| B15 | -0.389 (inactive) | 0.782 (inactive) | 1.57 |
| B16 | 10.6 (active) | 9.84 (active) | 7.38 (active) |
| B17 | -0.0806 (inactive) | 0.259 (inactive) | 0.047 (inactive) |
| B18 | 10.5 (active) | 8.73 (active) | 8.99 (active) |
| B19 | -0.924 (inactive) | 0.507 (inactive) | -0.671 (inactive) |
| B20 | -0.45 (inactive) | -1.86 (inactive) | 0.0435 (inactive) |
| B21 | -0.571 (inactive) | -0.51 (inactive) | -0.0739 (inactive) |
| B22 | -0.745 (inactive) | 0.68 (inactive) | 0.71 (inactive) |
| B23 | 7.16 (active) | 6.59 (active) | 5.19 (active) |
| B24 | 3.78 (active) | 4.22 (active) | 5.16 (active) |
| B25 | -0.197 (inactive) | -0.893 (inactive) | -0.697 (inactive) |
| B26 | 7.13 (active) | 8.09 (active) | 6.93 (active) |
| B27 | 1.74 | 3.62 (active) | 3.22 |
| B28 | -0.598 (inactive) | 0.0833 (inactive) | 0.396 (inactive) |
